Screening results from PubChem.
The list is not random: actives were taken first. Their share in the collection is about 2.4%.
Pol kappa inh-1 = inhibitors of human DNA polymerase kappa; Q9UBT6; purified Pol kappa, fluorescent DNA synthesis assay, 10 min; Potency, µM (highest dose often 107 µM), most hits filed as inhibitors; 400,000 tested, 0.53% active; AID 588579
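10 nM Pol kappa was preincubated with compounds for 15 min at room temperature. Reaction started with 50 nM (final) substrate. Fluorescence read kinetically at 0 and 10 min.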
POLB inh = DNA polymerase beta (human) inhibition; Potency, µM (doses to about 114 µM), hits mostly inhibitors; Pol beta primer extension/strand displacement, fluorescence kinetic; 340,000 tested, 1.3% active; P06746
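Preincubation: enzyme (10 nM) with compound, 15 min, RT. Reaction: substrate added to 50 nM final. Reads: 0 and 10 min. Analysis: normalized, Hill fit.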
Pol eta inh-1 = DNA polymerase eta (human) inhibition | recombinant Pol eta, fluorescent DNA replication assay | Potency, µM (doses to about 114 µM), actives largely listed as inhibitors | Q9Y253 | 390,000 tested, 1.2% active
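Fluorescent replication assay: 50 nM final substrate added after a 15 min room-temperature compound preincubation with 10 nM enzyme. Signal taken at 0 min and again at 10 min.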
WRN helicase inh = blocks human WRN helicase | 360,000 tested, 0.46% active | Q14191 | WRN helicase unwinding, fluorescent forked duplex, kinetic | AID 651768 | Potency, µM (highest dose often 114 µM), usual class: inhibitors; note: nearly all actives have a fitted effect of over 55% in size
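Kinetic fluorescence helicase assay: unwinding of a quenched forked DNA duplex (100 nM final) with 2 mM ATP final raises red fluorescence (525/598 nm). Compounds sat 15 min at room temperature with 20 nM WRN beforehand.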
FEN1 inh = human FEN1 inhibition; P39748; Recombinant FEN1 flap cleavage, fluorescence, 15 min; Potency, µM (series often up to 114 µM), usual class: inhibitors; 390,000 tested, 0.35% active; note: nearly all actives have a fitted effect of over 65% in size
Target sequence (P39748 whole entry, looked up): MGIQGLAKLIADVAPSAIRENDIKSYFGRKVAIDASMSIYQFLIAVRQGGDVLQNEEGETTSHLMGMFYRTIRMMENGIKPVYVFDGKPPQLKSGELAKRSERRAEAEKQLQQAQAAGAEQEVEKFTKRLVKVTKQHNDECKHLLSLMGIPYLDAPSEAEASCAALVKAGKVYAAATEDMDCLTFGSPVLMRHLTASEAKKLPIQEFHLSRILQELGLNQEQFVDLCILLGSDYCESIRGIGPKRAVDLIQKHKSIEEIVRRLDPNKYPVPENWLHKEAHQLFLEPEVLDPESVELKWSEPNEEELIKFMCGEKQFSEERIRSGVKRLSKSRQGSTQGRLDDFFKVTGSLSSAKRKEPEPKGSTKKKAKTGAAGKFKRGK
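Nuclease activity of 10 nM FEN1 was measured after 15 min of room-temperature exposure to titrated compounds, by adding 50 nM flap substrate and reading plates at 0 and 15 min.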
Pol iota inh = blocks human DNA polymerase iota activity. AID 588590. Q9UNA4. 390,000 tested, 1% active. Pol iota fluorescent replication assay, 10 min. Potency, µM (top dose mostly 115 µM), most hits filed as inhibitors
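Pol iota at 10 nM preincubated 15 min with compounds at room temperature; reaction started with fluorescent substrate, 50 nM final. Fluorescence read kinetically at 0 and 10 min; buffer-only wells as negative control.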
GALK inh confirm = galactokinase (human) inhibition, confirmation; shares compounds with Pol eta inh-1; purified GALK, Kinase-Glo ATP depletion luminescence; Potency, µM (titrated, usually from 115 µM), most hits filed as inhibitors; 150 tested, 70% active
Target sequence (P51570 whole entry, looked up): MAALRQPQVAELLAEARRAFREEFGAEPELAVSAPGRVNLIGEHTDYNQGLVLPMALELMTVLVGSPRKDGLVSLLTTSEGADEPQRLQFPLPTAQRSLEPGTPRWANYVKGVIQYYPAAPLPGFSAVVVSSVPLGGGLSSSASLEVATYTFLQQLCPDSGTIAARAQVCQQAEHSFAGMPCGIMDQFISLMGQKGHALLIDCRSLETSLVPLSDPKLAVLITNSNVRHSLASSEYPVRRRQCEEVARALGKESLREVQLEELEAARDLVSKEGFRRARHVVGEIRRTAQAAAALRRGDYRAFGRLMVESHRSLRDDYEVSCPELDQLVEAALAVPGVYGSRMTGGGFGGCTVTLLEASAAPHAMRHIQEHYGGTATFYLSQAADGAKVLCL
GALK redox cs = redox cycling activity in phenol red-HRP assay; Phenol red-HRP H2O2 redox cycling, absorbance 600 nm; AID 2035; shares compounds with Pol eta inh-1; Potency, µM (highest dose often 115 µM), most hits filed as inhibitors; 150 tested, 40% active
HEK293 tox = reduces HEK-293 cell viability in GALK counter-screen. shares compounds with Pol eta inh-1. HEK-293 viability, ATP luminescence (CellTiter-Glo), 24/48 h. Potency, µM (titrated, usually from 46.1 µM), actives largely listed as inhibitors. 170 tested, 10% active
Pol kappa inh-2 = confirmation of human DNA polymerase kappa inhibitors; shares compounds with Pol eta inh-1; purified Pol-kappa, fluorescent strand-displacement substrate; Potency, µM, hits mostly inhibitors; 920 tested, 76% active
Pol eta inh-2 = Pol eta (human) inhibition, cherry-pick confirmation. shares compounds with Pol eta inh-1. Pol eta primer extension, TAMRA/BHQ fluorescence, 10 min. Potency, µM, actives largely listed as inhibitors. 2,600 tested, 64% active
Large screens that a line does not name were inactive (follow-up assays come after a bar, where shown). Calls come from the whole dose curve; as a rule, active = well fitted curve in the direction sought with a large enough effect; inconclusive = small, poorly fitted or top-dose-only effect, or another doubt; inactive = no such curve, though single readings can be large; an effect the other way counts as inactive or inconclusive.

CC(=O)Nc1ccc(OCCOc2ccc(/C=C3/C(=N)N4C=CSC4=NC3=O)cc2)cc1	Pol iota inh inconclusive
CC(=O)Nc1ccc(S(=O)(=O)Nc2nc3n(n2)C(c2ccccc2)C=C(c2ccc(Cl)cc2)N3)cc1 (stereo not drawn)	Pol eta inh-1 inconclusive (no result: WRN helicase inh) | Pol eta inh-2 inconclusive
O=C(Nc1nnc(S(=O)(=O)N2CCCc3ccccc32)s1)c1ccccc1Br	Pol eta inh-1 79µM (no result: WRN helicase inh) | Pol kappa inh-2 inconclusive | Pol eta inh-2 inconclusive
CN1CCN(c2ncc3nc(CCc4ccccc4)c(=O)n(C4CC4)c3n2)CC1	none (no result: POLB inh, Pol eta inh-1, WRN helicase inh, FEN1 inh, Pol iota inh)
COc1ccc(-n2nnc3c(=O)n(CC(=O)N4CCC(C)CC4)cnc32)cc1	none | GALK inh confirm inactive | GALK redox cs inactive | HEK293 tox inactive
CSc1ccccc1NC(=O)c1cc2ncc(Br)cn2n1	Pol kappa inh-1 inconclusive, POLB inh inconclusive, Pol eta inh-1 45µM | Pol eta inh-2 inconclusive
O=C(Nc1ccc(C(=O)N2CCCCC2)cc1)c1ccccc1	none (no result: POLB inh)
CCOC(=O)c1ccc(OC(=O)c2cn(-c3ccc(C)cc3)c(=O)c3ccccc23)cc1	none (no result: WRN helicase inh)
COC(=O)c1ccc(COc2ccc(/C=N/Nc3nc(C)cc(=O)[nH]3)cc2)cc1	POLB inh 20µM, Pol eta inh-1 89µM, FEN1 inh inconclusive, Pol iota inh inconclusive | Pol kappa inh-2 inconclusive
CC(=O)Nc1sc2c(c1-c1nc3ccccc3s1)CNC2	none (no result: Pol kappa inh-1, POLB inh, Pol eta inh-1, WRN helicase inh, FEN1 inh, Pol iota inh) | Pol eta inh-2 inconclusive
CCOc1ccc(C(=O)N/N=C/c2ccc(-c3ccc(S(=O)(=O)Nc4ncccn4)cc3)o2)cc1	Pol kappa inh-1 inconclusive, Pol eta inh-1 22.4µM, WRN helicase inh inconclusive, FEN1 inh inconclusive, Pol iota inh 17.8µM | Pol kappa inh-2 23.8 | Pol eta inh-2 inconclusive
O=c1oc(-c2ccc(O)c(O)c2)cc2cc(O)cc(O)c12	Pol kappa inh-1 inconclusive, Pol eta inh-1 10µM, WRN helicase inh 50.1µM, FEN1 inh 35.5µM, Pol iota inh 28.2µM (no result: POLB inh) | Pol kappa inh-2 inconclusive | Pol eta inh-2 53.6
O=C(c1ccco1)N1C2C=CC(C2)C1(C(F)(F)F)C(F)(F)F (stereo not drawn)	Pol eta inh-1 35µM, Pol iota inh inconclusive | Pol eta inh-2 inconclusive
C/C(N)=C(/C#N)C(=O)CN1C(=O)NC(Cc2c[nH]c3ccccc23)C1=O (stereo not drawn)	Pol kappa inh-1 inconclusive, POLB inh 28.2µM, Pol eta inh-1 31.6µM, Pol iota inh inconclusive | Pol eta inh-2 inconclusive
CC(C)c1ccc(C2C3=C(CC(c4ccco4)CC3=O)Nc3nc(C(F)(F)F)nn32)cc1 (stereo not drawn)	none (no result: POLB inh, Pol eta inh-1, WRN helicase inh)
CC(=O)COc1ccc2oc(=O)cc(-c3cc4ccccc4o3)c2c1	FEN1 inh inconclusive
CCCCN(CC)C(=O)c1nn(C)c2c1CSc1ccccc1-2	none (no result: WRN helicase inh)
Cn1cc(-c2nc3cnc(Oc4ccccc4)nc3n(C)c2=O)c2ccccc21	none (no result: POLB inh, Pol eta inh-1, WRN helicase inh, FEN1 inh, Pol iota inh)
N#Cc1c(N)n(-c2cccc(C(=O)O)c2)c2nc3ccccc3nc12	Pol eta inh-1 40µM | Pol eta inh-2 54
O=c1cc(-c2cc(O)c(O)c(O)c2)oc2cc(O)cc(O)c12	Pol kappa inh-1 0.398µM (no result: POLB inh, Pol eta inh-1, WRN helicase inh, FEN1 inh, Pol iota inh) | GALK inh confirm 42.1µM | GALK redox cs inactive | HEK293 tox inactive
C[C@H](Cc1nc2c(cnn2-c2ccccc2Cl)c(=O)[nH]1)C(F)(F)F	none (no result: POLB inh, Pol eta inh-1, WRN helicase inh, FEN1 inh, Pol iota inh)
O=c1/c(=C\c2cccnc2)sc2nc3ccccc3n12	none
Cc1c(C(=O)N2CCCC2)sc(NC(=O)c2ccc(Cl)cc2)c1C#N	none | GALK inh confirm inconclusive | GALK redox cs inactive | HEK293 tox inactive
Cc1noc(NS(=O)(=O)c2ccc(NC(=O)c3ccc(Br)cc3)cc2)c1C	Pol kappa inh-1 inconclusive (no result: Pol eta inh-1, WRN helicase inh) | Pol kappa inh-2 8.44
O=[N+]([O-])c1ccc(C=NNC(=S)Nc2ccc(F)cc2)cc1	none (no result: POLB inh)
NS(=O)(=O)c1ccc(CCNC(=O)COC(=O)Cc2ccc([N+](=O)[O-])cc2)cc1	none (no result: POLB inh)
COc1ccc(/C=C2\C(=O)ON=C2c2cccc([N+](=O)[O-])c2)cc1	none (no result: Pol kappa inh-1, Pol eta inh-1, WRN helicase inh, FEN1 inh, Pol iota inh)
O=C(N/N=C\c1ccncc1)c1ccc(Br)s1	none
COC(=O)c1cc(Cl)ccc1NC(=O)Cn1c(C)cc(C)c(C#N)c1=O	none (no result: WRN helicase inh)
N#Cc1c(NC(=O)c2ccncc2)sc2c1CCC2	Pol kappa inh-1 inconclusive, POLB inh 14µM, Pol eta inh-1 32µM, WRN helicase inh inconclusive, FEN1 inh inconclusive, Pol iota inh inconclusive | Pol eta inh-2 76
CCSc1nc2c([nH]c3ccccc32)c(=O)n1-c1ccc(OC)cc1	none (no result: WRN helicase inh)
COc1cccc(Cn2cnc3c2c(=O)n(C)c(=O)n3C)c1	none (no result: WRN helicase inh)
CON=C(C(=O)NC1C(=O)N2C(C(=O)O)=C(CSc3nc(=O)c(=O)[nH]n3C)CSC12)c1csc(N)n1 (stereo not drawn)	Pol kappa inh-1 40µM, Pol eta inh-1 32µM, Pol iota inh inconclusive (no result: POLB inh) | Pol kappa inh-2 21 | Pol eta inh-2 30
CC(=O)N[C@H]1CSSC[C@@H](C(=O)N2CCC[C@H]2C(=O)N2CCC[C@H]2C(=O)N[C@@H](CCCCN)C(=O)N[C@@H](CC(=O)O)C(N)=O)NC(=O)CNC(=O)[C@H](Cc2c[nH]c3ccccc23)NC(=O)[C@H](CCCNC(=N)N)NC(=O)[C@@H](Cc2ccc(Cl)c(Cl)c2)NC(=O)[C@H](Cc2cnc[nH]2)NC(=O)[C@H](CCC(=O)O)NC1=O	none (no result: POLB inh, Pol eta inh-1, WRN helicase inh, FEN1 inh, Pol iota inh)
Cc1ccccc1NS(=O)(=O)c1ccc2[nH]cc(C(=O)N3CCCCC3)c(=O)c2c1	POLB inh inconclusive, Pol eta inh-1 45µM, Pol iota inh inconclusive (no result: WRN helicase inh) | Pol eta inh-2 76
O=C(C[n+]1cccc2cc(Cl)ccc21)c1cccc([N+](=O)[O-])c1	none (no result: POLB inh, Pol eta inh-1, WRN helicase inh)
CC1=NN(c2ccccc2)C(=O)C1	FEN1 inh inconclusive, Pol iota inh inconclusive
